From PubChem BioAssay (Tox21)
Inconclusive results are not listed. Where a call stands in place of a potency, no number is given. Active and inactive are the calls of the source. The call rests on the fitted dose curve; in most records, active means well fitted cell-killing curve with a large enough effect in the repeat runs; inconclusive means weak or mixed curves, or effect the other way; inactive means flat fitted curve, though single readings scatter.

assay: qHTS assay to identify small molecule antagonists of the androgen receptor (AR) signaling pathway using the MDA cell line - cell viability counter screen (AID 743041; further: nearly all actives have a fitted effect of over 45% in size); conditions: MDA-kb2 viability, CellTiter-Fluor, 16 h, cells co-treated with R1881 androgen agonist; series mostly up to 70.3 µM
Excerpt: National Center for Advancing Translational Sciences [NCATS]
NIH Chemical Genomics Center [NCGC]
U.S. Environmental Protection Agency [EPA]
National Institutes of Environmental Health Sciences [NIEHS]
National Toxicology Program [NTP]
U.S. Food and Drug Administration [FDA]
Androgen receptor (AR), a nuclear hormone receptor, plays a critical role in AR-dependent prostate cancer and other androgen related diseases. Endocrine disrupting chemicals (EDCs) and their interactions with steroid hormone receptors like AR may cause disruption of normal endocrine function as well as interfere with metabolic homeostasis, reproduction, developmental and behavioral functions. To identify the compounds that inhibit AR signaling, MDA-kb2 AR-luc cell line (from ATCC, deposited by Wilson et al.) was used to screen the Tox21 10K compound library. MDA-kb2 AR-luc cell line is human breast carcinoma cell line that was stably transfected with a luciferase reporter gene under control of the MMTV promoter containing response elements for both androgen receptor (AR) and glucocorticoid receptor (GR). The cytotoxicity of the Tox21 compound library against the MDA-kb2 AR-luc cell line was tested in parallel by measuring the cell viability using CellTiter-Fluor assay (Promega, Madison, WI) in the same wells.
Tox21 Assay Protocol Summary:
MDA-kb2 AR-luc cells were dispensed at 3,000 cells/4 uL/well of culture medium into white wall/solid-bottom 1536-well plates using a Multidrop Combi (ThermoFisher Scientific, Waltham, MA) dispenser. After the assay plates were incubated at a 37C and 0% CO2 for 5 hr, 23 nL of compounds dissolved in DMSO, positive controls or DMSO only was transferred to the assay plate by a Pintool station (Kalypsys, San Diego, CA), followed by addition of 1 uL of agonist (R1881) in culture medium using a Bioraptr Flying Reagent Dispenser (FRD) workstation (Beckman Coulter, Indianapolis, IN, USA). The plates were incubated at a 37C and 0% CO2 for 16 h. After 15.5 h incubation, 1uL of CellTiter-Fluor reagent (Promega) was added using a Bioraptr FRD to each plate for measuring cytotoxicity. The fluorescence intensity was quantified on a ViewLux plate reader (PerkinElmer, Shelton, CT) following 30 min incubation at 37C and 0% CO2.
Potency means the concentration at half of the fitted maximal effect.

SMILES	Potency
COc1cccc(N)c1	inactive
O=C(c1ccc(O)cc1O)c1ccc(O)cc1O	inactive
O=C1c2ccccc2Cc2ccccc21	inactive
CC[C@H](c1ccc(O)cc1)[C@@H](CC)c1ccc(O)cc1	inactive
Cc1cc(N)c(S(=O)(=O)O)cc1Cl	inactive
COc1cc(-c2ccc(N=C=O)c(OC)c2)ccc1N=C=O	inactive
CCc1cc(SCc2sc(-c3ccc(C(F)(F)F)cc3)nc2CN2CCN(c3ccc(OC)cc3)CC2)ccc1OCC(=O)O	inactive
N/C(=N\N=C\c1ccc(Cl)cc1)N/N=C/c1ccc(Cl)cc1	inactive
Cc1cc(O)c(C(C)(C)C)cc1C(C)(C)C	43.3 µM (active)
Cc1cc(CCN2CCN(c3nsc4ccccc34)CC2)cc2c1NC(=O)CC2(C)C	48.6 µM (active)
C/C=C1/C(=O)C[C@H]2[C@@H]3CCC4=CC(=O)CC[C@]4(C)[C@H]3CC[C@]12C	inactive
CCN(C(=O)N(CC)c1ccccc1)c1ccccc1	inactive
CCOC(=O)c1nc(C(Cl)(Cl)Cl)n(-c2ccc(Cl)cc2Cl)n1	inactive
O=S1(=O)CC(Cl)(Cl)C(Cl)(Cl)C1	13.7 µM (active)
O=C(OC[C@H]1O[C@@H](OC(=O)c2cc(O)c(O)c(OC(=O)c3cc(O)c(O)c(O)c3)c2)[C@H](OC(=O)c2cc(O)c(O)c(OC(=O)c3cc(O)c(O)c(O)c3)c2)[C@@H](OC(=O)c2cc(O)c(O)c(OC(=O)c3cc(O)c(O)c(O)c3)c2)[C@@H]1OC(=O)c1cc(O)c(O)c(OC(=O)c2cc(O)c(O)c(O)c2)c1)c1cc(O)c(O)c(OC(=O)c2cc(O)c(O)c(O)c2)c1	22.1 µM (active)
CCN1/C(=C/C=C/c2sc3ccccc3[n+]2CC)Sc2ccccc21	0.75 µM (active)
CCCCCCCCCCCCCCCS(=O)(=O)Oc1ccccc1	inactive
O=C(c1ccc(F)cc1)C1CCN(CCn2c(=O)[nH]c3ccccc3c2=O)CC1	inactive
CC(C)(C)C(=O)OCOC(=O)[C@@H]1N2C(=O)[C@@H](NC(=O)[C@H](N)c3ccccc3)[C@H]2SC1(C)C	inactive
Oc1c(Cl)cc(Cl)c2cccnc12	11.1 µM (active)

SMILES	Potency
C=CC(=O)OCCn1c(=O)n(CCOC(=O)C=C)c(=O)n(CCOC(=O)C=C)c1=O	30.6 µM (active)
C=CC(=O)OCC(CO)(COCC(COC(=O)C=C)(COC(=O)C=C)COC(=O)C=C)COC(=O)C=C	1.2 µM (active)
N#CSc1ccc(N)c([N+](=O)[O-])c1	61.5 µM (active)
Cc1cccc(CN2CCN(C(c3ccccc3)c3ccc(Cl)cc3)CC2)c1 (stereo not given)	inactive
CCC(C)(C)C1CCCCC1OC(C)=O (stereo not given)	inactive
O=c1cc(-c2ccc(O)cc2)oc2cc(O)cc(O)c12	inactive
NC(=NCCCCCCN=C(N)/N=C(\N)Nc1ccc(Cl)cc1)/N=C(\N)Nc1ccc(Cl)cc1	inactive
ON=C1CCCC1	inactive
O=C(O)c1c(Cl)cccc1Cl	inactive
C[n+]1ccn(Cc2ccccc2)c1	inactive
Cc1[nH]cnc1C[C@H]1CCc2c(C)c3ccccc3n2C1=O	inactive
CCCC(C)c1ccccc1O (stereo not given)	inactive
CCCCCCCC/C=C\CCCCCCCCOCCO	14.1 µM (active)
Clc1ccc2nsnc2c1NC1=NCCN1	inactive
[O-][n+]1ccccc1SSc1cccc[n+]1[O-]	1.56 µM (active)
CCOC(=O)/C=C(C)/C=C/C=C(C)/C=C/c1c(C)cc(OC)c(C)c1C	inactive
O=C1C=CC(=O)N1c1ccc(Cc2ccc(N3C(=O)C=CC3=O)cc2)cc1	54.5 µM (active)
NNC(=O)c1cccc(C(=O)NN)c1	inactive
CS(=O)(=O)CCNCc1ccc(-c2ccc3ncnc(Nc4ccc(OCc5cccc(F)c5)c(Cl)c4)c3c2)o1	inactive
C[C@@H]1C[C@H]2[C@@H]3CCC4=CC(=O)C=C[C@]4(C)[C@@]3(Cl)[C@@H](O)C[C@]2(C)[C@@]1(OC(=O)c1ccco1)C(=O)CCl	inactive
